Potency and affinity values are given separately. Activity calls are given as the source filed them. Entries that show only a call come without a potency. The rule behind the calls is not given here.
These compounds were tested against Plasmodium falciparum protein kinase 6 (PK6, PF3D7_1337100) (UniProt Q8IDW1) (assay: PfPK6 kinase inhibitors, biochemical, TCAMS library (AID 1159586)). Details: recombinant PfPK6, Kinase-Glo ATP depletion luminescence.
Plasmodium falciparum protein kinase 6 (PK6, PF3D7_1337100), sequence (Q8IDW1 1-305): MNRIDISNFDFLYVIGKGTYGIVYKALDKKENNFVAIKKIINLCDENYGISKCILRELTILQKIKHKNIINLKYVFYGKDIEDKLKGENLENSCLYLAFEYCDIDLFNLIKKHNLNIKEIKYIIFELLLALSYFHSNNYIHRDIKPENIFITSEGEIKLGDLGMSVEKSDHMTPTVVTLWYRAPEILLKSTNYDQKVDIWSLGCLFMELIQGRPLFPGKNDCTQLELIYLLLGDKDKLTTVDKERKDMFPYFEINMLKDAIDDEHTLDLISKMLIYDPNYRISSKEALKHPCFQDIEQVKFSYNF
With CN1CCc2cc(I)c(O)cc2C1Cc1ccccc1Cl (stereo not given) the outcome was “inactive”. O=C(/C=C/c1ccc(Cl)c(Cl)c1)NCCCCCN1CCN(C(=O)Nc2ccc(Cl)c(C(F)(F)F)c2)CC1 was tested, and the outcome was “inactive”. In the case of CCN1CCC(N(Cc2ccc(-c3ccc(C(F)(F)F)cc3)cc2)C(=O)Cn2c(CCc3cccc(F)c3F)cc(=O)c3ccccc32)C1 (stereo not given), the outcome is reported as “inactive”. In the case of Cc1cc2nc(-c3ccc(/C=C/C(=O)NCc4ccc(Cl)c(Cl)c4)cc3)[nH]c2cc1C, the outcome is reported as “inactive”. For CC(=O)Nc1cccc(CNCc2ccc(-c3cnc(N4CCCC(C)(C)C4)nc3)cc2)c1, the outcome was “inactive”. Cc1cc(NCCc2ccccc2)nc(/N=C(\N)Nc2ccccc2Cl)n1 was tested, and the outcome was “inactive”. CC(C)CC(NC(=O)c1cccc(OCCN2CCOCC2)c1)C(=O)NC(/C=N/NC(=O)c1ccccc1)CCc1ccccc1 (stereo not given) was tested, and the outcome was “inactive”. CC(C)(C)c1cc(C(=O)Nc2ccc(C(=N)N)cc2)c(O)c(C(C)(C)C)c1 was tested, and the outcome was “inactive”. With Cc1ccc2c(NN=Cc3ccc(N(C)C)cc3)cc(C)nc2c1 the outcome was “inactive”. In the case of CC1CCCN(S(=O)(=O)c2cc(Br)cc3c2N(C(=O)C2CC2)CC3)C1 (stereo not given), the outcome is reported as “inactive”. For Cc1cc(OCCCN2CCCCC2)ccc1NC(=O)COc1ccc(Cl)cc1C(=O)c1cc(C#N)cc(C(F)(F)F)c1, the outcome was “inactive”. In the case of CCCCCCN1CCC(NCc2cccc([N+](=O)[O-])c2)CC1, the outcome is reported as “inactive”. For CCCCCN1CCCN(Cc2cccc(NC(=O)c3ccc(Cl)c(Cl)c3)c2)CC1, the outcome was “inactive”. CCc1c(CCNCCCCCCNCCc2ccc([N+](=O)[O-])cc2)ccc(OC)c1OC was tested, and the outcome was “inactive”. With Cc1cc(-c2ccc(NC(=O)N3CCc4cc(Br)c(N5CCN(C)CC5)cc43)cc2)ccc1C#N the outcome was “inactive”.

From PubChem BioAssay
